In the supplement of paper PMC10681739:

Molecular target: RUNX1 (UniProt Q01196)
Test: RUNX1 binding intensity (PBM fluorescence) in presence of ETS1, normalised to RUNX1-only experiment (arbitrary fluorescence units); higher = stronger binding
Settings: RUNX1 concentration 2 nM; ETS1 concentration 25 nM
Experimental: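 Cooperative gcPBM on 36-bp genomic probes with neighbouring ETS1 and RUNX1 sites. Recombinant human RUNX1 (2 nM) was incubated alone or with ETS1 (25 nM) and detected with anti-RUNX1 antibody plus Alexa488 secondary. Values are medians over 4 replicate spots; the RUNX1+ETS1 data were normalised to the RUNX1-only data. The probes sit in constant array flanks that are not printed.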
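Further: Full-length recombinant human ETS1 or RUNX1 bound to double-stranded 36-bp genomic probes on microarrays, detected by protein-specific primary antibody and Alexa488 secondary, spot fluorescence as median of four replicate spots.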

Chain of RUNX1 (Q01196 whole entry): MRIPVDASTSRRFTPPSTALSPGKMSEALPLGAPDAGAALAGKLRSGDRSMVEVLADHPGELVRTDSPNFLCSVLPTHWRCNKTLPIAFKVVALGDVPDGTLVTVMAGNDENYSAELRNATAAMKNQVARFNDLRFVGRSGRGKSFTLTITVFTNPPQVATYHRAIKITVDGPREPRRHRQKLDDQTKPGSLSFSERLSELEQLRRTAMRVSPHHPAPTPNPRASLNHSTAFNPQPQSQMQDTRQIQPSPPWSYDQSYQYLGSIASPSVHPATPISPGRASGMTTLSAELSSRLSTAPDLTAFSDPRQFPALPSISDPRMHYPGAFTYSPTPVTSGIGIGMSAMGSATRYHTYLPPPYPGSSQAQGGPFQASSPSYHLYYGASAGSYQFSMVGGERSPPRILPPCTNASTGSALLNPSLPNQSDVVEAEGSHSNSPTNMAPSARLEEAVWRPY

Sequence | RUNX1 binding intensity
CTCCCCCTTTTTTTCCTGTGGTTTCATTGCATGTTG | 4190
GGCTTCCGCCGCCACCACTGCCCCTCAACCGCCACG | 2040
CTCAGCTCCGCGGAAGTTGCGGTAAGTGGAGCTTTG | 5790
CACTGATTAAGAGGAAGTGTGTGTGGTTATTACCGT | 1170
AACAGCTTCCGGCACGGGGGCTGTGGTTGTGTTGGA | 1530
TGCTTCCCTTCCGTTCCGACAGCGAAAACCGCTGCC | 2030
AGAGCAACAGGATGCAAATAACCACAAGCAAGAATA | 3320
GACCAGGCGAGAGGATGTGGGTATGAGGGAGGAGCT | 1090
TCTCTTCCGTTCTCTGGTAGCTTTGTGGTAGCTTTG | 2710
GCACACCGGAACTCACACCTGAAACCACAGAACCAA | 5220
TCTTCAGGCGTCTTTCCGGTGGTGGTCGTTTTTGCT | 1390
TGCATGCAACAGGAAGTGGGGTGTGGTTTGTTCTGG | 1890
CCCCTCTCTCCCACTTCCTGTGGTCTCAGTCTTTGT | 4960
GGTTGTAAGTTCACAGGATGTGGTGTGTCCCTGTGG | 1400
GAAACCGGAAGCGGCGGCTGTCCGCGGTGCCGGCTG | 1550
CCCAGCCGAGGGAGGAAGCCTGCGGTCACTGCCATC | 3190
CAGGTGTTCAGGAAACAAAACCACAGACTTTTTCAC | 6800
ACACTGAGCTGAACGGAAATGTGGTTCTCACCTCAT | 1140
TCCCCGGCAGCTTCCTCGCCCCGACCGCAGTGTTCC | 1570
GTTTACAGGGGACAGGAAATGTGGGTGAACTCAGCC | 975
TCCAGCCCCACCGGAAGTGGATGTGGTTAATCTAGT | 6380
